# Data taken from PubChem BioAssay.
# Activity calls are given as the source filed them. Unless noted, no rule for the calls is given here.
# Key:
# [1] = HepG2 liver cancer cell viability effects, profiling panel, resazurin fluorescence, 24 h, PK04 Diversity Set (AID 1172); settings: higher = more signal; also: test concentration not given here
# [2] = basal S. cerevisiae growth modulation, no modifier, primary screen, OD600, strain BY4716, 24 h, basal condition (AID 1173); settings: OD600, 24 h, higher = more signal, called active from +8 up or from −8 down
# [3] = MM1S myeloma cell viability, profiling panel, resazurin fluorescence, basal, 24 h, PK04 Diversity Set (AID 1174); settings: higher = more signal, called active from +8 up or from −8 down;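 also: MM1S multiple myeloma cell line; test concentration not given here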
# [4] = molecular target: Dihydroorotate dehydrogenase (quinone), mitochondrial (Plasmodium falciparum (isolate 3D7)) (UniProt Q08210); experiment: PfDHODH enzyme inhibitors, primary screen, biochemical, C-terminal His tag, absorbance 600 nm (AID 1175); settings: DCIP absorbance 600 nm, higher = more signal, called active from +8 up or from −8 down;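 also: recombinant parasite enzyme with a five histidine tag at its C terminus; test concentration not given here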
# Dihydroorotate dehydrogenase (quinone), mitochondrial (Plasmodium falciparum (isolate 3D7)), sequence (Q08210 whole entry, looked up): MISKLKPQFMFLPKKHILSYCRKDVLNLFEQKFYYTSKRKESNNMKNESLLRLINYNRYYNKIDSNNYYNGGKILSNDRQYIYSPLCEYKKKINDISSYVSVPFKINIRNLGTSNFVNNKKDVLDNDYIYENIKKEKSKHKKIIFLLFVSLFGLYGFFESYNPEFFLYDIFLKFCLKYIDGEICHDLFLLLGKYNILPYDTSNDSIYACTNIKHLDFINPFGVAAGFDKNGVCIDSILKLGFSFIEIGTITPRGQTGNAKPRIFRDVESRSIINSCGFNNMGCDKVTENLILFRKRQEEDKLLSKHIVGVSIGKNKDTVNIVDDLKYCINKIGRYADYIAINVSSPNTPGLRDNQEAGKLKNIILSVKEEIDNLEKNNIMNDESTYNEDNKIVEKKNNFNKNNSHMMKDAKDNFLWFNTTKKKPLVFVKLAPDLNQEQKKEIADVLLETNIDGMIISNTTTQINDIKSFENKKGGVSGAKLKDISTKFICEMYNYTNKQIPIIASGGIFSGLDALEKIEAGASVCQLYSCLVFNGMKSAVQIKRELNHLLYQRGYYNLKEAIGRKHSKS
# [5] = P. aeruginosa biofilm formation inhibitors, primary screen, strain PAO1, LB-PBS medium, absorbance 600 nm (AID 1176); also: test concentration not given here; settings: P. aeruginosa PAO1 growth/biofilm, A600, 12 h; higher = more signal
# [6] = S. cerevisiae RM11-1a growth modifiers, primary screen, strain RM11-1a, OD600, basal, 24 h (AID 1177); settings: OD600, 24 h, higher = more signal, called active from +8 up or from −8 down;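 also: cultures grown under basal conditions with no added stressor; test concentration not given here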
# [7] = E. coli acrAB mutant growth effects, primary screen, E. coli filamentation inducers, strain DRC39, OD650, 24 h (AID 1178); settings: higher = more signal, called active from +8 up or from −8 down;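 also: growth measured as culture turbidity by optical density at 650 nm; test concentration not given here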
# [8] = E. coli acrAB mutant growth effects, primary screen, E. coli filamentation inducers, strain DRC39, OD650, 48 h (AID 1179);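 also: screen aims at cell division blockers that make cells filament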; settings: E. coli DRC39 delta-acrAB growth, higher = more signal, called active from +8 up or from −8 down
# [9] = RPMI8226 myeloma cell viability, profiling panel, resazurin fluorescence, basal, 24 h, PK04 Diversity Set (AID 1180); settings: higher = more signal;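 also: RPMI8826 multiple myeloma cell line at 5000 cells per well; test concentration not given here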
# [10] = molecular target: E3 ubiquitin-protein ligase XIAP (Homo sapiens) (UniProt P98170); experiment: XIAP binders, primary screen, biophysical, small-molecule microarray, fluorescence 635 nm (AID 1181); settings: small-molecule microarray binding, higher = more signal;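 also: score merges 667 nm emission and signal to noise over triplicate slides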
# E3 ubiquitin-protein ligase XIAP (Homo sapiens), sequence (P98170 whole entry, looked up): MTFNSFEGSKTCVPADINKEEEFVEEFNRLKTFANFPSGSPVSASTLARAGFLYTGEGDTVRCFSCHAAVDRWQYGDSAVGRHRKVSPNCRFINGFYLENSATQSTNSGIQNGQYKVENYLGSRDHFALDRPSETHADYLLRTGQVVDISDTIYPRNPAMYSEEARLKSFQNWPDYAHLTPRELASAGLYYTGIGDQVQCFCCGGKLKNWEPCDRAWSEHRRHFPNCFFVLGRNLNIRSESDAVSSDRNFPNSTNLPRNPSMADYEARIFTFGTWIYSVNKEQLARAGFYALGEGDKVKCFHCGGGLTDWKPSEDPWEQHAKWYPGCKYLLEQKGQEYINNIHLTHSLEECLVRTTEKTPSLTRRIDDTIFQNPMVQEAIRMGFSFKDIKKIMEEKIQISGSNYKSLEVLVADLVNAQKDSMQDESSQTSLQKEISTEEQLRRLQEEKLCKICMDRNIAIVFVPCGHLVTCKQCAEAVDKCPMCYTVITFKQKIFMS
SMILES,z-score [1],z-score [2],z-score [3],composite z-score [4],z-score [5],z-score [6],z-score [7],z-score [8],z-score [9],composite z-score [10]
CCOC(=O)[C@H](Cc1ccccc1)NC(=O)CCC1CC(OC(=O)NCc2ccc3c(c2)OCO3)CC2(CCCC(COC(=O)NCCOc3ccccc3)O2)O1 (stereo not given in full),0.425,-1.24 (inactive),0.975 (inactive),-1.76 (inactive),-0.102 (inactive),0.0995 (inactive),0.662 (inactive),0.181 (inactive),0.579,-0.0832
C=CC[C@@H]1C=C[C@H](ON=CC[C@@H]2C=C[C@H](OC(C)=O)[C@@H](COC(C)=O)O2)[C@@H](CO)O1,0.083,0.365 (inactive),-1.23 (inactive),-0.84 (inactive),-0.242 (inactive),0.879 (inactive),0.879 (inactive),0.984 (inactive),-0.687,-0.158
C=CC[C@@H]1C=C[C@H](ON=C(C)CCN2CCCCc3nc(C)c(C)cc32)[C@@H](CO)O1,0.162,0.399 (inactive),-0.201 (inactive),-0.923 (inactive),0.323 (inactive),0.334 (inactive),-0.275 (inactive),-0.681 (inactive),-0.103,0.183
CC(C)=NO[C@@H](C)c1cn([C@H](CO)Cc2ccccc2)nn1,-1.27,-1.16 (inactive),-0.597 (inactive),-1.44 (inactive),0.0889 (inactive),-2.2 (inactive),0.0116 (inactive),-1.77 (inactive),-1.18,0.314
CCN(CC)CC(O)CN1CCCCc2nc(C)c(C)cc21 (stereo not given),-0.148,-0.571 (inactive),0.423 (inactive),-2.78 (inactive),0.711 (inactive),-1.48 (inactive),0.721 (inactive),0.0142 (inactive),0.259,-0.271
CC(=O)OC[C@H]1O[C@@H](ON=C2[C@H]3CCn4c(=O)n(-c5ccccc5)c(=O)n4[C@H]3[C@H](O)[C@@H]3O[C@H]23)[C@H](OC(C)=O)[C@@H](OC(C)=O)[C@@H]1OC(C)=O,-0.779,-0.499 (inactive),-0.718 (inactive),-1.44 (inactive),-0.443 (inactive),-0.184 (inactive),0.435 (inactive),0.381 (inactive),-1.1,-0.174
CCCNC(=O)OC[C@H]1O[C@H](CCON=C2C[C@@H](O)[C@@H](O)[C@@H]3[C@@H]4C(=O)N(CC)C(=O)[C@@H]4CC[C@@H]23)C=C[C@@H]1Oc1ccc(OC)cc1,-0.57,0.0913 (inactive),-0.791 (inactive),-0.384 (inactive),0.429 (inactive),-0.32 (inactive),0.74 (inactive),0.658 (inactive),-1.02,-0.281
COc1ccc(COC(=O)NN=C2C[C@@H](O)[C@@H](O)[C@@H]3[C@@H]4C(=O)N([C@@H](C)c5ccccc5)C(=O)[C@@H]4CC[C@H]23)cc1,0.453,-0.111 (inactive),0.334 (inactive),-0.308 (inactive),0.683 (inactive),-0.677 (inactive),-0.267 (inactive),0.197 (inactive),0.818,0.0193
CCOC(=O)[C@H](Cc1ccccc1)NC(=O)CCC1CC(OC(=O)NCc2cccc3ccccc23)CC2(CCCC(COC(=O)NCCc3ccc(Cl)cc3)O2)O1 (stereo not given in full),0.723,-1.24 (inactive),0.768 (inactive),-0.617 (inactive),0.32 (inactive),-0.424 (inactive),-0.178 (inactive),-0.907 (inactive),1.45,0.165
CON=C(C)CCN1CCc2nc(-c3ccccc3)c(-c3ccccc3)cc2C1,1.86,-6.56 (inactive),-0.217 (inactive),-0.467 (inactive),0.958 (inactive),0.886 (inactive),0.83 (inactive),-2.48 (inactive),1.14,-0.0115
C#CCCCON=C1C[C@@H](O)[C@@H](O)[C@@H]2[C@@H]3C(=O)N(CC)C(=O)[C@@H]3CC[C@H]12,-0.588,0.866 (inactive),-0.729 (inactive),-0.0526 (inactive),-0.143 (inactive),-0.0584 (inactive),-0.312 (inactive),-0.241 (inactive),-1.09,-0.114
CC(CCN1CCCc2nc(C)c(C)cc21)=NOC[C@@H](O)COCc1ccco1,0.365,0.657 (inactive),0.107 (inactive),-0.697 (inactive),1.24 (inactive),-0.349 (inactive),0.557 (inactive),0.948 (inactive),0.592,2.53
CC(CCN1CCc2nc(-c3ccccc3)c(-c3ccccc3)cc2C1)=NOC(C)CN1CCCc2nc(C)c(C)cc21 (stereo not given),-0.0686,-3.98 (inactive),-0.877 (inactive),0.417 (inactive),0.371 (inactive),-0.572 (inactive),0.798 (inactive),-0.391 (inactive),-0.469,0.326
C#CCCCON=C1C[C@@H](O)[C@@H](O)[C@@H]2[C@@H]3C(=O)N(C[C@@H]4CCCO4)C(=O)[C@@H]3CC[C@H]12,-0.344,0.767 (inactive),-0.448 (inactive),0.347 (inactive),0.0001 (inactive),0.364 (inactive),-0.145 (inactive),0.212 (inactive),-0.179,-0.122
C#CCCCON=C1[C@H]2CCn3c(=O)n([C@@H](CC)c4ccccc4)c(=O)n3[C@H]2[C@H](O)[C@@H]2O[C@H]12,-0.14,-0.971 (inactive),-0.813 (inactive),0.147 (inactive),-0.531 (inactive),-0.771 (inactive),-0.529 (inactive),-0.567 (inactive),-0.751,-0.181
CCc1cc2c(nc1CC)CCN(CCC(C)=NOC[C@@H](C)[C@H](OCc1ccccc1)C(C)C)C2,-0.0541,-0.258 (inactive),0.0348 (inactive),-1.67 (inactive),-0.537 (inactive),-2.21 (inactive),-0.231 (inactive),-0.313 (inactive),-0.261,-0.11
COC(=O)C(C(=O)OC)C1CCCC(=O)C1 (stereo not given),-0.598,-0.272 (inactive),-1.14 (inactive),0.437 (inactive),-0.482 (inactive),0.386 (inactive),-1.37 (inactive),-0.561 (inactive),-0.53,-0.34
CO[C@H]1COC(=O)[C@H](C)COC(=O)[C@H](C)NC(=O)CC=C[C@H]1C,0.377,-1.32 (inactive),1.13 (inactive),0.0315 (inactive),-0.826 (inactive),-0.419 (inactive),0.91 (inactive),-0.193 (inactive),1.03,-0.0525
CCOC(=O)[C@H](CC(C)C)NC(=O)CCC1CC(OC(=O)NCc2ccc3c(c2)OCO3)CC2(CCCC(COC(=O)NCCOC)O2)O1 (stereo not given in full),1.22,-0.383 (inactive),0.982 (inactive),-0.617 (inactive),-0.516 (inactive),0.418 (inactive),0.214 (inactive),-1.31 (inactive),0.912,-0.0784
COc1ccc(O[C@H]2C=C[C@@H](c3ccccc3)O[C@@H]2CON=C2c3cc(OC)ccc3O[C@H](c3cccc(OC)c3)[C@H]2O)cc1,-0.568,0.311 (inactive),-0.89 (inactive),0.586 (inactive),1.53 (inactive),0.041 (inactive),0.779 (inactive),-0.824 (inactive),-0.387,-0.206
COC(=O)[C@@H]1CC[C@H](C)[C@@H](c2ccc(Br)cc2)N1,0.138,0.86 (inactive),0.176 (inactive),0.496 (inactive),0.119 (inactive),1.27 (inactive),0.45 (inactive),-0.836 (inactive),0.279,1.27
COC(=O)CC=C1c2ccccc2[C@H](OC)[C@H]1C,-0.71,0.338 (inactive),-0.788 (inactive),0.582 (inactive),-0.245 (inactive),-0.138 (inactive),0.216 (inactive),0.403 (inactive),-0.49,0.419
CC(=O)OC[C@H]1O[C@H](CC=NOCC[C@@H]2C=C[C@H](OC(C)=O)[C@@H](COC(C)=O)O2)C=C[C@@H]1OC(C)=O,0.149,0.0167 (inactive),0.0092 (inactive),-0.0986 (inactive),0.229 (inactive),0.0282 (inactive),0.847 (inactive),0.66 (inactive),0.117,0.287
CCOC(=O)[C@H](CC(C)C)NC(=O)CCC1CC(OC(=O)NCc2ccc3c(c2)OCO3)CC2(CCCC(COC(=O)NCCC(C)C)O2)O1 (stereo not given in full),0.54,-0.214 (inactive),1.03 (inactive),0.126 (inactive),0.462 (inactive),0.175 (inactive),1 (inactive),-0.0965 (inactive),0.497,0.0065
COc1ccc(COC(=O)NN=C2C[C@@H](O)[C@@H](O)[C@@H]3[C@@H]4C(=O)N(C(C)(C)C)C(=O)[C@@H]4CC[C@@H]23)cc1,-0.216,-0.719 (inactive),-0.181 (inactive),-0.761 (inactive),-0.225 (inactive),-1.06 (inactive),0.237 (inactive),0.255 (inactive),0.156,-0.252
CCOC(=O)[C@H](CC(C)C)NC(=O)CCC1CC(OC(=O)NCc2ccc3c(c2)OCO3)CC2(CCCC(COC(=O)NCCOc3ccccc3)O2)O1 (stereo not given in full),-0.167,0.592 (inactive),0.691 (inactive),0.0657 (inactive),-0.564 (inactive),1.21 (inactive),-0.0466 (inactive),-0.875 (inactive),0.632,0.154
